The list is not random: actives were taken first. Their share in the collection is about 2.7%.
gsp ag: agonists of gsp mutant (McCune-Albright syndrome) | gsp mutant cells, cAMP HTRF, 30 min | Potency, µM (titrated, usually from 76.9 µM), inactives show top-dose activation (cAMP increase), usual class: activators | 340,000 compounds, 0.13% hits; active means well fitted activation curve with a large enough effect; inconclusive means small, poorly fitted or top-dose-only effect, or another doubt; inactive means no such curve, though single readings can be large or run the other way; cell line not stated here;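 further: phosphodiesterase inhibitor Ro 20-1724 added with compounds to block cAMP breakdown; potency means the concentration at half of the fitted maximal effect; nearly all actives have a fitted effect of over 60% in size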
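Cells in DMEM/10% FBS with G418 were pretreated with compounds in DMSO plus […] (300 uM stock) for 30 min at 37C. cAMP was measured by HTRF (cAMP-d2 plus anti-cAMP antibody-K) after 30 min at room temperature.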
RXFP1 ag: activates the human relaxin receptor RXFP1; Q9HBX9; HEK293T-RXFP1 cAMP TR-FRET, 30 min; response scale: percent of porcine relaxin response, buffer zero; Potency, µM (top dose mostly 57.5 µM), inactives show top-dose activation, most hits filed as activators; 370,000 compounds, 0.3% hits; AID 2676; active means well fitted activation curve with a large enough effect; inconclusive means small, poorly fitted or top-dose-only effect; further: potency means the concentration at half of the fitted maximal effect; on the % scale 0 is the no-effect control and ±100 the full control effect; nearly all actives have a fitted effect of over 60% in size
Target sequence (Q9HBX9 whole entry, looked up): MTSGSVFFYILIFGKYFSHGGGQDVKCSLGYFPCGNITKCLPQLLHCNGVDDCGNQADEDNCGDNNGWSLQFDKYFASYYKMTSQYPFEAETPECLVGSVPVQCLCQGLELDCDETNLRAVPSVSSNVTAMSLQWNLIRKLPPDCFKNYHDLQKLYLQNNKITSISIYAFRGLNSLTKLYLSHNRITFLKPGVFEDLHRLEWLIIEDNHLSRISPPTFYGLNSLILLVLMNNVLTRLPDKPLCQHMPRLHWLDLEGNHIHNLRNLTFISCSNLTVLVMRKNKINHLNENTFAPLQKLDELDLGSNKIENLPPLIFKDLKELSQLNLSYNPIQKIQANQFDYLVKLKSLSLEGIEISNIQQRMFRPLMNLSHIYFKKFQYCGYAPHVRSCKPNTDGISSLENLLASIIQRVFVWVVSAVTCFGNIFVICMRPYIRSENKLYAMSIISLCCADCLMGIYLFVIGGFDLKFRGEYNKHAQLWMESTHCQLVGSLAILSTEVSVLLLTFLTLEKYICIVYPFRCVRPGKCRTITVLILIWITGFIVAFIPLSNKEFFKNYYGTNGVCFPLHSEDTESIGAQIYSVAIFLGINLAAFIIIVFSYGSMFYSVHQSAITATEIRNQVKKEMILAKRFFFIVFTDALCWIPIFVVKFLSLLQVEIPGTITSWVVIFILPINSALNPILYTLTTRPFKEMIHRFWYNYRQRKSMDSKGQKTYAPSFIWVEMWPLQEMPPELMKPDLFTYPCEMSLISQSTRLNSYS
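HEK293T cells stably expressing RXFP1 were pretreated with the PDE4 inhibitor Ro 20174, exposed to compounds for 30 min at 37C, lysed, and cAMP was read by TR-FRET. Data normalized to buffer (basal) and 29 nM porcine relaxin (100%).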
pAkt inh: Akt phosphorylation inhibition; Neuro2A IGF-stimulated pAkt S473 HTRF, 20 min; active compounds read low; AID 651550; activity change, % for hits at 50 µM; 360,000 compounds, 0.32% hits; in the data active means activity change below about -80%; inconclusive means mostly about -51% to -80%; further: on the % scale 0 is the no-effect control and ±100 the full control effect
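Neuro2A cells in DMEM with 0.5% FBS, overnight at 37 deg C, given compound at single 50 µM final, then IGF (6 nM final) for 20 min at 37 deg C. Lysed; phospho-Akt Ser473 by HTRF after 24 h, 665/615 ratio.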
gsp antag: antagonists of gsp mutant (McCune-Albright syndrome); gsp-mutant cells, cAMP HTRF, 30 min; Potency, µM (titrated, usually from 76.9 µM), for the others: at the top dose activity change, negative = inhibition, usual class: inhibitors; 340,000 compounds, 0.4% hits; calls by dose curve; cell line not stated here;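 further: intracellular cAMP measured with PDE inhibitor Ro 20-1724 present during compound exposure; potency means the concentration at half of the fitted maximal effect; on the % scale 0 is the no-effect control and ±100 the full control effect; nearly all actives have a fitted effect of over 65% in size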
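G418-selected cells were plated in DMEM/10% FBS for 16-24 h at 37C, then treated with compounds plus the PDE inhibitor […] (300 uM solution added) for 30 min at 37C. Intracellular cAMP was measured by HTRF after 30 min lysis at room temperature.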
RXFP1 antag: blocks the human relaxin receptor RXFP1; HEK293-RXFP1, relaxin-stimulated cAMP HTRF, 30 min; active compounds read low; activity change, negative = inhibition, % at 57.5 µM; 350,000 compounds, 0.59% hits;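 active means activity change of -60% or lower, but not beyond a set lower limit; inconclusive means change between -60% and -40%, or beyond the set limit; inactive means change above -40%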; further: on the % scale 0 is the no-effect control and ±100 the full control effect
ClpP mod: qHTS Assay for Activators of ClpP; ATP-dependent Clp protease proteolytic subunit (Bacillus subtilis (strain 168)), P80244; purified B. subtilis ClpP, FRET peptide cleavage, 20 min; Potency, µM (series often up to 57.5 µM), without a hit: top-dose activity change, negative = active; 340,000 compounds, 1.9% hits; AID 651965, 2013; active means well fitted falling curve with a large enough effect; inconclusive means small, poorly fitted or top-dose-only effect; inactive means no such curve, though single readings can be large or run the other way; further: potency means the concentration at half of the fitted maximal effect; the source files actives as falling curves though it sought activators and does not explain the sign; nearly all actives have a fitted effect of over 65% in size
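FRET quenching reversal measured ClpP activation: 10 microg/mL B. subtilis ClpP at pH 8 with the FRET-FV decapeptide, read at 430 nm after 320 nm excitation. The 20-min minus 0-min signal was scaled between DMSO/no-enzyme wells and ADEP (5.8 microM final).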
* = called active by the depositor; i = inactive; ? = inconclusive; · = no result given; [ ] = dose if it differs, or a comment.

SMILES	gsp ag	RXFP1 ag	pAkt inh	gsp antag	RXFP1 antag	ClpP mod
CC(C)(C)OC(=O)N1CCC(c2c(C(=O)N3CCN(c4ccccn4)CC3)cnn2-c2ccccc2Cl)CC1	·	0.4%	·	·	-13.6	?
COC(=O)Cc1[nH]nc2c1C(c1cc(OC)c(OC)c(OC)c1)C(C#N)=C(N)O2 (stereo not given)	1.1%	0.2%	i	15.7%	9.6	-1.5%
Cc1ccc(-n2nc(CO)c(C(=O)NCCCc3ccccc3)n2)cc1	·	2.3%	·	·	-36.1	22.4µM*
CCNC(=O)C1(C)CCCCN1Cc1ccc(C#N)cc1 (stereo not given)	·	·	i	·	·	-4.4%
CCN(CC)CCn1c2ccccc2c2cnc(N)c(C#N)c21	-9.9%	1.7%	i	5.8%	1.4	14.1µM*
Cn1c2ccccc2c2c(C(=O)N3CCN(c4ccccn4)CC3)cn(C3CCCC3)c(=O)c21	-24.5%	0.5%	i	30.9%	11.4	31.6µM*
COc1ccc(C)cc1NC(=O)CCC(=O)Nc1ccc2nc(N3CCN(C)CC3)cc(C)c2c1	6.4%	-2.2%	i	0.0%	-9.3	28.2µM*
COc1cc(Nc2nc(SCc3cccc(Cl)c3)nc3ccccc23)cc(OC)c1	·	4.2%	·	·	-8.6	31.6µM*
Cc1cc(C)n(-c2nc3cc(Cl)ccc3nc2N2CCN(c3cccc(C)c3C)CC2)n1	·	0.8%	·	·	-3.1	-2.5%
N#Cc1ccccc1Cn1c(=O)n(-c2cccc(C(F)(F)F)c2)c(=O)c2sccc21	·	0.7%	·	·	-11.6	-1.6%
Cc1ccc(CNc2ccc(N3CCOCC3)cc2)cc1	?	-2.6%	i	-9.0%	-9.0	·
Cc1cccc[n+]1C1C(c2ccccc2)C(C#N)=C(C(=C=[N-])C#N)NC1(O)C1CC1 (stereo not given)	?	15.4%	?	18.2%	21.1	-3.4%
CCOC(=O)c1cc(S(=O)(=O)NCc2ccc(Cl)cc2)[nH]n1	·	-2.9%	·	·	-17.8	-1.4%
Cc1cc(-c2ccccc2)c(C#N)c(N)n1	10.3%	3.6%	i	12.7%	-3.7	31.6µM*
COC(=O)CCS(=O)(=O)c1nc(-c2ccccc2)cc(C(F)(F)F)n1	-0.2%	0.9%	i	21.7%	1.3	-7.1%
Cc1nc2ccc(S(=O)(=O)Nc3cc(-c4nc5cccnc5s4)ccc3C)cc2s1	39.0%	14.0%	i	10.1%	3.9	-18.5%
CCOc1ccc2nc(NCCNC(=O)c3cc(OC)c(OC)c(OC)c3)c(C#N)cc2c1	2.4%	1.5%	i	4.4%	13.8	-6.5%
CCCOC(=O)CSC1=C(C#N)C(c2ccccc2OCC)C(C#N)C(=O)N1 (stereo not given)	-10.9%	3.7%	i	-25.8%	9.8	3.7%
CC(C)NC(=O)/C(C#N)=C/c1cccc(NC(=O)c2ccccc2Cl)c1	-6.4%[15.4 µM]	2.9%	i	7.5%	-62.8*	-9.0%
CC1(C)C(=O)C2(CCCCC2)C(=O)OC1c1cccn1-c1ccc([N+](=O)[O-])cc1 (stereo not given)	8.2%	-0.6%	i	4.5%	6.6	31.6µM*
Fc1ccc(N/N=C/c2ccc(N3CCOCC3)cc2)c(F)c1	-5.5%[15.4 µM]	0.6%	i	3.8%	-11.8	35.5µM*
CC(C)CSC1=NSC2=NC(=O)/C(=C\c3cccs3)C(=N)N12	-14.6%[15.4 µM]	-0.2%	i	-12.5%	-4.6	-1.2%
COC(=O)CCn1cnc2onc(-c3cc(F)cc(F)c3)c2c1=O	·	4.6%	·	·	·	-1.1%
Cc1[nH]c(=S)[nH]c(=O)c1CCOc1ccccc1	24.2%	-1.4%	i	5.5%	-81.3*	-1.2%
COc1cc(Cl)c(NS(=O)(=O)c2ccc(-c3coc(C)n3)cc2)c(OC)c1	·	0.0%	·	·	·	-0.5%
SMILES	gsp ag	RXFP1 ag	pAkt inh	gsp antag	RXFP1 antag	ClpP mod
COc1cc(/C=N/Nc2nc(Nc3ccc(C)cc3)nc(-n3nc(C)cc3C)n2)cc(OC)c1OC	-2.7%	0.7%	i	-3.2%	3.3	28.2µM*
COC(=O)Cc1[nH]nc2c1C(C1C=CCCC1)C(C#N)=C(N)O2 (stereo not given)	-16.8%	1.3%	i	16.3%	-7.5	7.08µM*
O=C(NCc1ccccc1)N(Cc1nc2ccccc2c(=O)[nH]1)C1CCCC1	6.4%	-0.8%	i	-16.9%	1.9	14.1µM*
CCCCNC(=O)c1cnc2sc(N3CCCCC3)nn2c1=O	·	0.8%	·	·	-8.7	4.1%
N=c1c2c(-c3ccccc3)c(-c3ccccc3)n(Cc3ccco3)c2ncn1Cc1ccccc1	-25.7%	-0.6%	i	15.7%	19.9	-2.8%
CCOC(=O)c1c(NC(=O)c2c(-c3ccccc3)noc2C)sc(C)c1-c1ccccc1	-21.4%	0.6%	i	3.3%	-15.2	14.1µM*
COC(=O)N/N=C/c1cccc(OCCSc2ccc(Cl)cc2)c1	2.7%[15.4 µM]	2.3%	i	-34.7%	-61.6*	1.0%
Cn1c(-c2ccc(-c3ccccc3)cc2)c[nH]c1=S	1.5%	-1.0%	i	3.5%	-21.6	12.6µM*
Cc1cccc(C)c1NC(=O)CCCSc1nnc(-c2ccco2)o1	5.9%	3.2%	-110.9%*	16.4%	-12.4	0.2%
CCN(CC)C(=O)CSc1nc2ccc(NC(=O)CSc3nnc(COc4ccccc4C)n3C)cc2s1	-13.2%	1.6%	i	-26.8%	-13.1	-1.0%
CCOc1ccccc1NC(=O)CCc1c(C)nc2c3cccnc3nn2c1C	·	5.7%	·	·	-29.3	28.2µM*
Cc1cc(OC(C)C(=O)N(Cc2ccc(N(C)C)cc2)Cc2ccco2)ccc1Cl (stereo not given)	·	-2.6%	·	·	-15.5	-6.3%
CC1=Nc2ccccc2/C1=C(/C)c1c(C)[nH]c2ccccc12	·	·	·	·	·	-0.9%
O=C(Cc1ccccc1F)Nc1nc(-c2ccc(F)cc2)cs1	-5.0%	-0.6%	i	-16.0%	-93.0*	·
COc1cccc(N(C)C(=S)Oc2ccc3c(c2)CCCC3)n1	·	·	·	·	-65.4*	·
CC(C)c1ccc(NC(=O)c2cn(C3CCCC3)c(=O)c3c2c2ccccc2n3C)cc1	·	0.2%	·	·	?	13.4%
CCc1ccccc1N(CC)C(=O)CCc1nc(-c2ccc(C)cc2)no1	?	1.3%	-116.3%*	?	-10.3	-1.9%
COc1ccc(CCn2c3c(c(=O)[nH]c2=S)CN(C)CN3)cc1OC	·	·	·	·	·	-3.6%
O=C1CC(c2ccccc2)(c2ccccc2)c2ccccc21	4.4%[15.4 µM]	·	i	-20.9%	?	31.6µM*
CCN1CC=C2C(C#N)=C(N)C(C#N)(C#N)C(CCc3ccccc3)C2C1 (stereo not given)	-38.3%	0.7%	i	-17.4%	14.0	28.2µM*
CC(=O)c1cccc(NC(=O)c2ccc3c(c2)c(C)c(C)n3Cc2ccc(Cl)cc2)c1	·	-1.5%	·	·	-8.3	-4.6%
Cn1c(=O)c2cc(NC(=S)NC3CC3)ccc2n1C/C=C/c1ccccc1	·	·	i	·	·	4.1%
Cc1ccc(-n2nc(CO)c(C(=O)NCCCCc3ccccc3)n2)cc1	·	-1.5%	·	·	-3.5	10µM*
COc1cccc(-c2sc3ccc(OC)cc3c2-c2ccc(OCCN3CCCC3)cc2)c1	·	·	i	4.3%	·	?
CC(C)CC(C)c1cc(N)nc2nc3ccccc3n12 (stereo not given)	-1.6%[15.4 µM]	3.1%	i	-5.2%	-61.1*	·
